In paper PMC7819943, “Rice protein-binding microarrays: a tool to detect cis-acting elements near promoter regions in rice”:
The full ranking holds about 68,000 sequences; the median of “fluorescence intensity (a.u.)” is about 9,100, and the highest 2% start at about 16,000. What follows is part of a selection rich in the highest values, with near analogues and random picks from the rest.

target: OsWRKY34 (Oryza sativa, UniProt Q0JBA9 1-250); assay: protein-binding microarray (RPBM); PBS, 2% BSA, 51.3 ng/ul salmon testes DNA, 50 uM zinc acetate, 200 nM TF, 25 C, 1 h; high values mean tight binding; conditions: protein: recombinant; tags: N-terminal polyhistidine and DsRed monomer fusion (pET32a); label: CyDye5-dUTP incorporated in the synthesized complementary strand; 3' TTTTT single-stranded linker to array surface; dsDNA, one strand shown
Sequence (Q0JBA9 entry or part of it): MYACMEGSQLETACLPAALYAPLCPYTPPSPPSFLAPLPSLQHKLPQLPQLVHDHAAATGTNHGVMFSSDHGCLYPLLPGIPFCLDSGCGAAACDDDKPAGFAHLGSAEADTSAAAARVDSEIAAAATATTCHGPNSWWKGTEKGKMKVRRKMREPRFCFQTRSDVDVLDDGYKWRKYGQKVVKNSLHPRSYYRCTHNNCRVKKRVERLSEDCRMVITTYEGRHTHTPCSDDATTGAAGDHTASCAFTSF
Procedure, shortened: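 Transcription factors were each fused at the N-terminus to a polyhistidine tag plus DsRed and expressed in E. coli BL21-CodonPlus before Ni–NTA purification. Binding to a double-stranded custom Agilent array was carried out with 200 nM protein at 25 °C for 1 h in PBS, 2% BSA, salmon testes DNA and 50 µM zinc acetate. The binding signal is per-feature fluorescence intensity, in arbitrary units, on an Axon 4000B scanner.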

Sequence	binding signal
AAATATGGTGGGCCCCACATGGCTGCGCCTCAAGCTTCTCCGGAGTCACCTAGTGCAG	9100 fluorescence intensity (a.u.)
CCCAAAGTATTGATCGTTTTTGTTTATCATTTTGCTGGATCGGAGTCACCTAGTGCAG	10300 fluorescence intensity (a.u.)
AGCCATCTATCACCATGGCTGAAGCCATGTTATATATATCCGGAGTCACCTAGTGCAG	8560 fluorescence intensity (a.u.)
TGGGGATGGCGGAGGTTAGCGGCGCGCTTTTTTTTCTATTCGGAGTCACCTAGTGCAG	14500 fluorescence intensity (a.u.)
AATGCAACCATTAAGTTGTCGTTTAGTTGACTTTGTCTACCGGAGTCACCTAGTGCAG	8690 fluorescence intensity (a.u.)
TTGTACTACTATTTCTTCATGTTACATAATTCTCCTTGTTCGGAGTCACCTAGTGCAG	8540 fluorescence intensity (a.u.)
CGGTGGACTGGTGGTTTTTGCGGGGTTGCAGAATTTGGTGCGGAGTCACCTAGTGCAG	9390 fluorescence intensity (a.u.)
GGCCTCGTCTCCTACCTCGCCGACCCCGACCCCGACCACGCGGAGTCACCTAGTGCAG	8440 fluorescence intensity (a.u.)
AACTAGGTCCCTCGGCGGTTTTGACTCCTGTTTTGTCCAACGGAGTCACCTAGTGCAG	12500 fluorescence intensity (a.u.)
TACGCTGTGATCCCCGTCTTCAATTTCTCGTTCGCTCTCACGGAGTCACCTAGTGCAG	12800 fluorescence intensity (a.u.)
CTTGGAGGTGGTTCAGGTGGAGGCGGCGGTCTCGGAGGTGCGGAGTCACCTAGTGCAG	9240 fluorescence intensity (a.u.)
CCCTGGTGTTTGGATTTGGTTGTTCCTCGCGATTGCATTTCGGAGTCACCTAGTGCAG	15600 fluorescence intensity (a.u.)
CCTTTGACTTTTTGATAAACGTTTGACCTTTCGTCTTATTCGGAGTCACCTAGTGCAG	22800 fluorescence intensity (a.u.)
TTTGTTTTTTTTGCTTATTTAGTTTTTTTTTCAGCTTTTTCGGAGTCACCTAGTGCAG	17300 fluorescence intensity (a.u.)
CGCGCGCGCGCGCGTACGTGGGAACAGAGAGCGGCGCCGACGGAGTCACCTAGTGCAG	27900 fluorescence intensity (a.u.)
CCCACGTATTCCCCACCTTATCTCACTGTCTCGTGGGCCCCGGAGTCACCTAGTGCAG	10500 fluorescence intensity (a.u.)
GGAGGTGGAGGCGGCGGAGGAGGTGGTGGTGGAGGTGGAGCGGAGTCACCTAGTGCAG	17900 fluorescence intensity (a.u.)
TAGCTCGGATTCTGCCCCTAATCCCGCCGTCCGCCTCCGCCGGAGTCACCTAGTGCAG	8490 fluorescence intensity (a.u.)
CGCCCACCCACGCATCCATCCATCGATCGCAGCCAAATTCCGGAGTCACCTAGTGCAG	9430 fluorescence intensity (a.u.)
ACTGTCCACTCACTTTTTCTTCACCCAGGAGACGAAATTTCGGAGTCACCTAGTGCAG	11200 fluorescence intensity (a.u.)
ATTGACTTTTTCTTACACTGTTTAACCATTCGTCTTATTCCGGAGTCACCTAGTGCAG	14000 fluorescence intensity (a.u.)

Sequence	binding signal
CCTTTCACCCGCCCAAACTCATCCATCCATCGATCGCCCTCGGAGTCACCTAGTGCAG	8560 fluorescence intensity (a.u.)
TGCACAAAGGTTATGCGATATCGACGGTATATTTCCACAACGGAGTCACCTAGTGCAG	9520 fluorescence intensity (a.u.)
ATGGATGGGGATTCATTTGTTTGGTGAGTAGTGGTCGGGTCGGAGTCACCTAGTGCAG	9800 fluorescence intensity (a.u.)
GCTCCATCTCTCGTCTCGCGCTTCACTCCACATCTGTTTCCGGAGTCACCTAGTGCAG	18300 fluorescence intensity (a.u.)
ATCACCTTCACGTTCCGAGATGTGGCACGAATCCCGAGGACGGAGTCACCTAGTGCAG	8070 fluorescence intensity (a.u.)
TGTTAAAACACCCTTTTTCACTTTTCTAGCCGTTCACTTTCGGAGTCACCTAGTGCAG	9280 fluorescence intensity (a.u.)
GGTGGTTTGAATTTGGTGTGGCGTTTTTCTTGGGCAGGGGCGGAGTCACCTAGTGCAG	21500 fluorescence intensity (a.u.)
AGAACGAACAGTCAAACATATGCTAAAAAGTCAACGGTGTCGGAGTCACCTAGTGCAG	10200 fluorescence intensity (a.u.)
GCGCCGACTGCCCGTCCGCCCCGTTGCTGCTGTGCGCACTCGGAGTCACCTAGTGCAG	8290 fluorescence intensity (a.u.)
CTAAAAGTCAATCCACGCCACCATCGATCTCTCTATCCAACGGAGTCACCTAGTGCAG	9440 fluorescence intensity (a.u.)
ATAGGTGCCGGTTCTATTTTGGTATAGGGGTCGGTTGTTTCGGAGTCACCTAGTGCAG	11700 fluorescence intensity (a.u.)
TTGACATCCTACGTTTGTGTTCCTCGTCACTCCACTATCGCGGAGTCACCTAGTGCAG	8040 fluorescence intensity (a.u.)
TTGACCTGCTAGCCTTTTTTTTTTCGCAAATCTATTCCTGCGGAGTCACCTAGTGCAG	8440 fluorescence intensity (a.u.)
ACAGTACGCTACTATTCATACGCTAAATTTGTCTTTTTTACGGAGTCACCTAGTGCAG	9830 fluorescence intensity (a.u.)
TGTCAGTCACTGTCCCCTTCGTGGTCGTCTTCGCCACTTCCGGAGTCACCTAGTGCAG	9210 fluorescence intensity (a.u.)
GGAGGGTGGAGGGCGGAGGACGGAGGTGGTGGCGCCGCGCCGGAGTCACCTAGTGCAG	9550 fluorescence intensity (a.u.)
GTCTCATTCTTCTTATTTCCATTTTTTTTTTCTCTCAAAACGGAGTCACCTAGTGCAG	11100 fluorescence intensity (a.u.)
GTATTGAGGGCTTAATCGTGGTCGTGGGATATTATTTCATCGGAGTCACCTAGTGCAG	8390 fluorescence intensity (a.u.)
CAGTAACAATCACTCATTCTCAGTATCTGCTACTCCTCTACGGAGTCACCTAGTGCAG	8710 fluorescence intensity (a.u.)
GACTGGGAGGATGAGGGGTGGGTGGGTGTGGCTGCTTCTGCGGAGTCACCTAGTGCAG	19100 fluorescence intensity (a.u.)
CACTTTTTCATGGATTTTTACTTATTTAATGATTTTTTATCGGAGTCACCTAGTGCAG	8240 fluorescence intensity (a.u.)

Sequence	binding signal
GGGGTTAGTTGTCCGTTTTGCATAGTTGGGGATAAAAAATCGGAGTCACCTAGTGCAG	18500 fluorescence intensity (a.u.)
CTCTTGAACGTTGTCGCCCGCCGTTTCCCGCCGCTGTCTCCGGAGTCACCTAGTGCAG	18200 fluorescence intensity (a.u.)
TACCGCCTGAAATCCAACATTATTATGCACTGTAATTTACCGGAGTCACCTAGTGCAG	8170 fluorescence intensity (a.u.)
TATATCATATGCGGGCGTGATCTATTGGGGCGGGGTGTGGCGGAGTCACCTAGTGCAG	20000 fluorescence intensity (a.u.)
AAGCGATCGGGGCGGCGGAGGAGGTGGGTGGGAGGGAGGGCGGAGTCACCTAGTGCAG	30200 fluorescence intensity (a.u.)
GTAGCTCGTCGTCACTGCCCATAGTACTCTGGCTTAGCTACGGAGTCACCTAGTGCAG	8030 fluorescence intensity (a.u.)
ATCTGTTCGTGGGTTGCTTGCTCAGTCGACCAATCGTTGACGGAGTCACCTAGTGCAG	19200 fluorescence intensity (a.u.)
GGTTAGGTGGCATTTGAATTTAAAACGTATATGTGGACTCCGGAGTCACCTAGTGCAG	13900 fluorescence intensity (a.u.)
CCAGCCCACTGATTCCTCACCGAATTTTTTCATTTTTTTTCGGAGTCACCTAGTGCAG	9700 fluorescence intensity (a.u.)
CCACTCTCCGGCGCACCTATTTTCCATTTATATATATATGCGGAGTCACCTAGTGCAG	9670 fluorescence intensity (a.u.)
GCGGGTGGGTCTAGAGATTTTTTTTATTTGTTAATTGGATCGGAGTCACCTAGTGCAG	10400 fluorescence intensity (a.u.)
CTACCCTATGCTATGAGACCGCTCTTATTCCGGGGTTTAACGGAGTCACCTAGTGCAG	9760 fluorescence intensity (a.u.)
TGGGGTGGGTGCCCGGAGCTTTGATGCGCGTGGCCGCCGGCGGAGTCACCTAGTGCAG	12400 fluorescence intensity (a.u.)
TGTGCCTCCGGATTTGACCTTTCCTCGAACCTTCTTCTTCCGGAGTCACCTAGTGCAG	13300 fluorescence intensity (a.u.)
GTCTCACCGGAGCTCCGCCGCCGCCGCCGCCGTTTTCTCCCGGAGTCACCTAGTGCAG	25700 fluorescence intensity (a.u.)
GCCGCGGCGGAGCTCCCGTTTCCGTTGCCGTCTCCGGCGCCGGAGTCACCTAGTGCAG	11000 fluorescence intensity (a.u.)
TACATTGTTAGTACTGTTTGGTGTAACTATTTTTTTATAACGGAGTCACCTAGTGCAG	8180 fluorescence intensity (a.u.)
TCGCCGCTTTCCCTTTCTCCCCTGCGCTCTCACGTCAAACCGGAGTCACCTAGTGCAG	8970 fluorescence intensity (a.u.)
GACTAATAGCTTCAGTTTTGCATGCGATGGCCACTCAAATCGGAGTCACCTAGTGCAG	10100 fluorescence intensity (a.u.)
ACAAATCCTGGTCATTTCTTGACCGTATGAATTCTAGAAACGGAGTCACCTAGTGCAG	9650 fluorescence intensity (a.u.)
GCAGCGACGACATCTGACGGCCTCACCTACCTTTCGGTCTCGGAGTCACCTAGTGCAG	8460 fluorescence intensity (a.u.)

Sequence	binding signal
GTTGCAAAAGAGGCCTCTGACATGGTTCTTGCTGATGACACGGAGTCACCTAGTGCAG	8450 fluorescence intensity (a.u.)
AGACCGTTGACTTGACTAGTCCACTCCTCTTTCACACGTACGGAGTCACCTAGTGCAG	12100 fluorescence intensity (a.u.)
ACACAGGCAGCAGTAGCACCTCGATCCATCTACCATTTTACGGAGTCACCTAGTGCAG	10200 fluorescence intensity (a.u.)
ATTCTGTAACCCGCTGCGGGCAACGGCCGGACGTGCAATCCGGAGTCACCTAGTGCAG	9630 fluorescence intensity (a.u.)
CTCCTGGCAACCCCATGCACTGCTTTTGCTGCCCTTAAGTCGGAGTCACCTAGTGCAG	8620 fluorescence intensity (a.u.)
CACTCTCTCTCGCTGTCTTTCTCTCCTTCCATTTCATTTCCGGAGTCACCTAGTGCAG	8250 fluorescence intensity (a.u.)
TATTTTTGACTTTGGTCAAAGTCAAACTGTTTTAAGTTTGCGGAGTCACCTAGTGCAG	17900 fluorescence intensity (a.u.)
GGGGTTCGTTTTGTTTCTTGACACACGCTTGAGTCTTATTCGGAGTCACCTAGTGCAG	16900 fluorescence intensity (a.u.)
GATGCATTTTTGTCTGGGCGTTGTCCTTGTGGAAGCATCTCGGAGTCACCTAGTGCAG	10000 fluorescence intensity (a.u.)
AACATTTATTTCCATATCTTCATATATGGTTCCATATGAACGGAGTCACCTAGTGCAG	8400 fluorescence intensity (a.u.)
TTTTTTCTGTTTTTTTCTTTCCGTATCTTTTTCAGTTTTTCGGAGTCACCTAGTGCAG	14200 fluorescence intensity (a.u.)
CCGCGATCTGTTTCGTCCAGCTTAATTTGTTGCTGTTCTGCGGAGTCACCTAGTGCAG	11300 fluorescence intensity (a.u.)
CCGTTTCCCGCCGCTGTCTCCCGCCGGAGCCGCCCCTGCTCGGAGTCACCTAGTGCAG	9030 fluorescence intensity (a.u.)
GGGGATTGGTTTGGTGTGGGTGTTTTGTGTGGGGATTGATCGGAGTCACCTAGTGCAG	28100 fluorescence intensity (a.u.)
TAGATGACGCCGTTGATTTTTTTCTCACATATTTGACCATCGGAGTCACCTAGTGCAG	10700 fluorescence intensity (a.u.)
GATTAGAATCCGGGTGGGCTGTTTCCACCACAAGAAACTACGGAGTCACCTAGTGCAG	8990 fluorescence intensity (a.u.)
GACAGCGTGAATTCGAGGGATTTCTTGGCTGGTTTGGTTGCGGAGTCACCTAGTGCAG	10100 fluorescence intensity (a.u.)
ATATTACTGGTGTTTACTTGCTTTTCTTTTTTTAAAAAAACGGAGTCACCTAGTGCAG	9160 fluorescence intensity (a.u.)
CCTGTGCGTGGTCGGGTTAATTTGTCAGTCTGTCACTTACCGGAGTCACCTAGTGCAG	10200 fluorescence intensity (a.u.)
CGGCCCAGGTGGGAGAGGAGGGGAGGGGAGGGGAGGGATGCGGAGTCACCTAGTGCAG	19800 fluorescence intensity (a.u.)
TCCATGCCATCTGCTGAACAGACCCATGCATCCTTCAACTCGGAGTCACCTAGTGCAG	8920 fluorescence intensity (a.u.)
